According to PubChem BioAssay AID2796 (The Scripps Research Institute Molecular Screening Center, 2010):
About 8,000 (2.5%) of roughly 320,000 compounds were called active. Rule as the data show it: active = activation above about 47%; inactive = the rest. This excerpt belongs to a sample that is enriched for actives.

Biological target: Aryl hydrocarbon receptor (Homo sapiens) (UniProt P35869)
Test: AHR activators, primary screen, cell-based, luminescence, luciferase reporter, human (AID 2796);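 also: 0% = vehicle wells and 100% = reference agonist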
Conditions: AHR-responsive luciferase reporter cells, at 5 µM, active compounds read high

Chain of Aryl hydrocarbon receptor (Homo sapiens) (P35869 whole entry, looked up): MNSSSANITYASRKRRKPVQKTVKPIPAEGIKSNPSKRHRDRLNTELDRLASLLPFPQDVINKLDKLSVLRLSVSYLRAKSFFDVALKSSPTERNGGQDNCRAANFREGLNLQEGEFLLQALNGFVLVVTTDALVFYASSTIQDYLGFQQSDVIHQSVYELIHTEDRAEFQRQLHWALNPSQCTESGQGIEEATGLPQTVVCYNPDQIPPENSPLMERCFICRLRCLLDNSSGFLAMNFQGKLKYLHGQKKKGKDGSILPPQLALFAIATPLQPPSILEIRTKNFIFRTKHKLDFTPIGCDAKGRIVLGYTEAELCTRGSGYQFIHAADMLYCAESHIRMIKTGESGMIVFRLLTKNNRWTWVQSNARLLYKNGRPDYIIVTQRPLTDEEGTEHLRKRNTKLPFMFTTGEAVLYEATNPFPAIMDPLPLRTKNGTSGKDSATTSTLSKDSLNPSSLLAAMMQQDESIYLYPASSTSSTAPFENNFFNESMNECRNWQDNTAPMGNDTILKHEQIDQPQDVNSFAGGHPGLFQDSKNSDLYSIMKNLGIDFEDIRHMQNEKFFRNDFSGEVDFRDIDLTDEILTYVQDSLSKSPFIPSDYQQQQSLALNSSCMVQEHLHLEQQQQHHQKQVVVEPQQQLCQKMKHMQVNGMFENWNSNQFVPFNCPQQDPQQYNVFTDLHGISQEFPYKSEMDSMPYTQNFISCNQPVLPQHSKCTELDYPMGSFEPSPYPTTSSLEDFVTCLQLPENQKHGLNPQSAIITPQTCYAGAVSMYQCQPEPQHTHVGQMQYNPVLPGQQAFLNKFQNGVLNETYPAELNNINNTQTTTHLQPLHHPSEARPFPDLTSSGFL

SMILES	activation
COc1ccc(C2Nc3ccccc3C(=O)N2c2ccc(Cl)cc2)cc1Cn1cc([N+](=O)[O-])cn1 (centres undefined)	57.9% (active)
COc1ccc(CNC(=O)CN(c2ccc(OC)c(Cl)c2)S(=O)(=O)c2ccc(C)cc2)cc1	4.87% (inactive)
CCOc1ccc(NC(=O)[C@H](C)NC(=O)C2CC(=O)N(c3ccc(OC)cc3)C2)cc1 (some centres undefined)	1.62% (inactive)
Cc1cc(/C=C(/C#N)C(=O)Nc2ccc(Cl)cc2)c(C)n1-c1cccnc1	76% (active)
COc1ccc(C(=O)NC(=S)N2CCNC(=O)C2CC(=O)OC(C)C)cc1 (centres undefined)	5.47% (inactive)
COc1ccc(CCNC(=O)c2ccc(CS(=O)(=O)c3ccc(Br)cc3)o2)cc1OC	2.36% (inactive)
COCCCNc1nc2c(-c3cccc(C(F)(F)F)c3)nnn2c2ccccc12	29% (inactive)
Clc1ccc(Cl)c(Oc2ccc(Oc3nc(Cl)ccc3Cl)cc2)n1	-1.7% (inactive)
O=C(Nc1cccc(S(=O)(=O)NC2=NCCC2)c1)c1ccc(F)cc1F	1.17% (inactive)
O=c1[nH]n(-c2ccc([N+](=O)[O-])cc2)c(=O)c2ccccc12	1.45% (inactive)
COc1ccccc1-c1nnc(-c2ccc(F)cc2)o1	33.5% (inactive)
C[C@@H]1NC(=O)c2cc([N+](=O)[O-])cc(F)c2NCCC[C@@H](C(N)=O)NC(=O)[C@H](CC(N)=O)NC1=O	-4.67% (inactive)
Nc1nnn(CC(=O)N/N=C/c2ccccc2)n1	0.68% (inactive)
O=C(CSc1nnc(-c2ccccc2O)o1)NC1CCCCC1	-6.68% (inactive)
C#CCSc1nnc(-c2sc3ccccc3c2Cl)o1	89.2% (active)
CC(C)CNC(=S)NNC(=O)c1nn(C)cc1Cl	-3.07% (inactive)
CC1CN(CC(=O)NC(C)c2ccccc2)CC(C)O1 (centres undefined)	-1.1% (inactive)
O=C(Nc1cccnc1)c1ccc(Cl)c([N+](=O)[O-])c1	-0.85% (inactive)
O=S(=O)(NCc1ccccc1Br)c1ccccc1Br	-0.52% (inactive)
O=C(c1ccc(F)cc1)C1CCN(Cc2cn[nH]c2-c2ccccc2)CC1	3.88% (inactive)

SMILES	activation
COc1ccccc1NC(=O)c1ccc(C)s1	26.2% (inactive)
CCOc1ccc(NC(=O)CCS(=O)(=O)c2ccc3c(c2)CCCN3C(=O)CC)cc1	4.35% (inactive)
COC(C[C@@H]1O[C@@H]1C(=O)[C@@H](C)OCc1ccccc1)OC	-3.27% (inactive)
CCn1nc(C)c(/C=N/NC(=O)Cc2ccc(Cl)cc2)c1C	56.2% (active)
CCN1CCN(C(=O)CN(C)S(=O)(=O)c2ccc3ccccc3c2)CC1	-1.56% (inactive)
CC(C)(C)c1cc(C(=O)NCc2cccnc2)ccn1	5.21% (inactive)
COc1ccc(C2Nc3ccccc3C(=O)N2c2ccc(F)cc2)cc1Cn1nnc2ccccc21 (centres undefined)	4.17% (inactive)
C[C@@H](Nc1nc(-c2ccccc2)nc2c1oc1ccccc12)C(=O)O	16.4% (inactive)
CCN(CC)c1ccc(/C=N/NC(=O)c2cnccn2)c(O)c1	22.4% (inactive)
COc1cccc2cc(C(N)=O)/c(=N\NC(=O)c3ccccc3)oc12	8.63% (inactive)
Cc1nn(Cc2ccccc2)c(C)c1C(=O)NCCCN1CCCC1=O	2.56% (inactive)
COc1ccc2c(c1OC)C(=O)OC2Nc1nc(-c2ccccc2)cs1 (centres undefined)	-5.46% (inactive)
CCn1ccnc1CN(C)Cc1nc(-c2ccc3c(c2)OCO3)no1	86.7% (active)
O=C(Nc1ccncc1)c1cc(-c2ccccn2)nc2ccc(Br)cc12	4.97% (inactive)
COc1ccc(N(Cc2ccc(N(C)C)cc2)C(=O)c2ccc(S(C)(=O)=O)cc2)cc1	-2.92% (inactive)
COc1ccc(Nc2nc(N)nc(CSC(=S)N3CCC(C)CC3)n2)cc1	25.5% (inactive)
CCN(CC)S(=O)(=O)c1ccc(N2CCCC2)c(NC(=O)c2ccc([N+](=O)[O-])o2)c1	0.5% (inactive)
Cc1ncoc1C(=O)NCCC(c1ccccc1)c1ccccc1	2.07% (inactive)
CCC1CCc2c(sc(NC(C)=O)c2C#N)C1 (centres undefined)	1.29% (inactive)
COc1ccc(-c2csc(Cc3nc(O)cs3)n2)cc1	47.5% (active)

SMILES	activation
COC(=O)C1=C(C)N(c2ccc(C)cc2)/C(=C/c2ccc(O)cc2)C1=O	2.06% (inactive)
Cn1c(NC(=O)c2ccccc2)nc2ccccc21	76.5% (active)
COc1ccc(Cl)cc1-n1c(=S)sc2c(=O)n(-c3ccc(F)cc3)c(SCC(=O)O)nc21	3.11% (inactive)
CC(C)OC(=O)CN1C(=O)C(=O)c2ccccc21	101% (active)
Cc1ccc(O)c(CCc2ccccc2)n1	21.5% (inactive)
CCN1C(=O)C(C(=O)NC(C)c2ccccc2)C2CC1(C)Oc1ccccc12 (centres undefined)	2.9% (inactive)
O=C(C1CCN(C2CCN(Cc3cccc4c3OCO4)CC2)CC1)N1CCOCC1	4.05% (inactive)
O=C(Nc1ccc2ccccc2c1)Nc1ccc2snnc2c1	7.08% (inactive)
COc1ccc(NC(=O)c2ccco2)cc1NC(=O)c1ccc(C#N)cc1F	96.2% (active)
Cc1ccc(C(=O)NCC(=O)OCC(=O)NC2CCCCCCC2)cc1	0.7% (inactive)
C=CCNc1ncnc2ccc(Br)cc12	0.32% (inactive)
COc1cc(CNCc2ccc3c(c2)OCO3)c([N+](=O)[O-])cc1OC	111% (active)
CCCCCCSc1ccc(-c2nc3ccc(Cl)cn3c2NCc2ccccc2)cc1	1.54% (inactive)
COc1cnc(SCc2ccc(Cl)c(Cl)c2)nc1Cl	-1.43% (inactive)
CC(=O)Nc1ccc(S(=O)(=O)NCC2CCC(C(=O)NCCc3ccccc3)CC2)cc1 (centres undefined)	0.11% (inactive)
CN(CC(=O)NCc1ccncc1)S(=O)(=O)c1ccc(Br)cc1	5.25% (inactive)
CCN(CC)S(=O)(=O)c1cccc(-c2n[nH]c(=S)n2/N=C/c2ccc(C(=O)OC)cc2)c1	5.2% (inactive)
NC(=O)c1c(Nc2nc3c(F)cccc3s2)sc2c1CCCC2	52.5% (active)
COc1cc2ccccc2cc1C(=O)Nc1ccc(N2CCOCC2)cc1	95.9% (active)
